Screening data deposited in PubChem BioAssay by National Center for Advancing Translational Sciences (NCATS).
Rows were chosen to be rich in hits. Some 8.2% of all compounds tested hit in one or more screens of this group.
MCF10A rereplic – induces DNA re-replication in MCF 10a normal breast cells; MCF 10A DNA re-replication, Hoechst nuclear intensity, 48 h; Potency, µM (doses to about 46.1 µM), actives largely listed as activators; 350,000 compounds, 2.9% hits; note: nearly all actives have a fitted effect of over 50% in size
KB-3-1 cytotox – KB-3-1 parental cell cytotoxicity | KB-3-1 viability, CellTiter-Glo ATP luminescence, 72 h | Potency, µM (doses to about 46.1 µM), most hits filed as cytotoxic | 400,000 compounds, 1.4% hits | AID 1347075; note: nearly all actives have a fitted effect of over 60% in size
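Cytotoxicity in the drug-sensitive parental line KB-3-1 was scored as loss of CellTiter-Glo luminescence following 72 h incubation with compound. Values come from curve fitting of normalized concentration-response data.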
ELG1 repair inh – ELG1-dependent DNA repair inhibition. HEK293T ELG1-luciferase reporter, luminescence, 16 h; DNA damage induced by 5-fluorouridine. Potency, µM (highest dose often 46.1 µM), hits mostly inhibitors. 330,000 compounds, 2.3% hits. AID 504467; note: nearly all actives have a fitted effect of over 55% in size
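Luminescence from the luciferase reporter, measured 30 min after ONE-Glo reagent at room temperature, was the read-out. Beforehand, 2,000 cells per well were exposed for 16 hr at 37 °C to 5-fluorouridine together with compound or vehicle.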
SW480 rereplic – inducers of DNA re-replication in SW480 colon cancer cells; SW480 DNA re-replication, Hoechst DNA content imaging, 48 h; Potency, µM (titrated, usually from 46.1 µM), actives largely listed as activators; 340,000 compounds, 1.8% hits; note: nearly all actives have a fitted effect of over 55% in size
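Readout is total intensity of Hoechst-stained nuclei, excited at 405 nm and collected at 500-530 nm. Compound treatment lasted 48 hr at 37 C in 5% CO2 before staining.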
KB-V1 MDR tox – KB-V1 MDR subline cytotoxicity; KB-V1 MDR cells viability, CellTiter-Glo, 72 h; Potency, µM (highest dose often 46.1 µM), most hits filed as cytotoxic; 400,000 compounds, 3.4% hits; AID 1347076; note: nearly all actives have a fitted effect of over 60% in size
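Drug-selected KB-V1 cells, grown in DMEM lacking phenol red with 10% FBS, receive compound titrations; after three days at 37 degrees C, surviving cell ATP is quantified by CellTiter-Glo luminescence and responses normalized and curve-fitted.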
Of the large screens only hits and unclear results are named; the others gave an inactive call. Calls come from the whole dose curve; as a rule, active = well fitted curve in the direction sought with a large enough effect; inconclusive = small, poorly fitted or top-dose-only effect, or another doubt; inactive = no such curve, though single readings can be large; an effect the other way counts as inactive or inconclusive.

COc1ccccc1-c1cc(C(=O)N/N=C/c2ccc(C)o2)c2ccccc2n1	ELG1 repair inh inconclusive, SW480 rereplic inconclusive
CCc1nnc(NC(=O)c2ccc(COc3ccccc3)o2)s1	KB-V1 MDR tox 15µM
CN1CCc2c(sc(NC(=O)c3ccco3)c2C(N)=O)C1	none
COc1ccc(-n2cc(CN3CCCC3)c(-c3cccc(F)c3)n2)cc1	MCF10A rereplic inconclusive
C=CCn1c(=O)c2c3c(sc2n2c(Nc4ccc(OC)cc4)nnc12)CCCC3	KB-3-1 cytotox inconclusive, ELG1 repair inh 8.2µM, KB-V1 MDR tox inconclusive
C(=C\c1ccccc1)/CN1CCN(C(c2cc3ccccc3o2)c2nnnn2Cc2ccccc2)CC1 (stereo unspecified)	KB-V1 MDR tox 16µM (no result: MCF10A rereplic, ELG1 repair inh, SW480 rereplic)
CC(NC(=O)c1cc2sccc2n1C)c1ccc2c(c1)OCCO2 (stereo unspecified)	MCF10A rereplic inconclusive, KB-3-1 cytotox inconclusive, KB-V1 MDR tox 21µM
Cc1cc(NC(=O)C(C)SCC(=O)N(Cc2ccccc2)c2ccccc2)no1 (stereo unspecified)	MCF10A rereplic inconclusive, KB-3-1 cytotox inconclusive, KB-V1 MDR tox 6.5µM
Cc1nc2c(OCCN3C(=O)c4ccccc4C3=O)cccn2c1N(C)C(=O)CCC1CCCC1	none (no result: MCF10A rereplic, ELG1 repair inh, SW480 rereplic)
COc1ccc(N/C(N)=N/c2nc(C)c(Cc3ccccc3)c(=O)[nH]2)cc1	none
COc1ccc(-n2c(=O)c3c(c4cc(OC)ccc4n3C)n(Cc3c(F)cccc3Cl)c2=O)cc1	none (no result: MCF10A rereplic, ELG1 repair inh, SW480 rereplic)
CCN(CC)c1ccc(/C=C2\SC(=O)N(C(C)C)C2=O)o1	MCF10A rereplic 3.7µM, KB-3-1 cytotox inconclusive, ELG1 repair inh inconclusive, SW480 rereplic inconclusive
COc1ccc(CNC(=O)c2cnn3c(C)c(Cc4c(F)cccc4Cl)c(C)nc23)cc1	KB-3-1 cytotox inconclusive (no result: MCF10A rereplic, ELG1 repair inh, SW480 rereplic)
O=C(Cc1ccc(-n2c(=O)c3ccccc3n(Cc3ccccc3F)c2=O)cc1)NCC1CCCO1 (stereo unspecified)	MCF10A rereplic inconclusive, ELG1 repair inh inconclusive
COc1cc(-c2nnn(Cc3ccccc3C)n2)cc(OC)c1OC	ELG1 repair inh 23µM
O=C(COC(=O)CN1C(=O)c2ccccc2C1=O)Nc1ccccc1C(F)(F)F	none (no result: MCF10A rereplic, ELG1 repair inh, SW480 rereplic)
Cc1ccc(S(=O)(=O)Nc2cccc(Cl)c2)cc1NC(=O)C1CC1	KB-3-1 cytotox inconclusive, ELG1 repair inh inconclusive, KB-V1 MDR tox 21µM
Cc1ccc[n+](C(C)C(=O)c2ccc(Cl)cc2)c1 (stereo unspecified)	none
Cc1c(N)c(C(C)(C)C)cc(C(C)(C)C)c1[N+](=O)[O-]	MCF10A rereplic 18µM
Cc1ccc(Cc2c(-c3ccc(C#N)cc3)nc3ccc(Br)cn23)cc1	KB-3-1 cytotox inconclusive (no result: MCF10A rereplic, ELG1 repair inh, SW480 rereplic)
COc1ccc(Br)cc1[C@H]1[C@@H]2C=CCC[C@@]2(C)C(=O)N1Cc1ccccc1	MCF10A rereplic inconclusive, KB-3-1 cytotox inconclusive, ELG1 repair inh inconclusive, KB-V1 MDR tox inconclusive
C=CCn1c(SCC(=O)c2cccs2)nc2sc(CC)cc2c1=O	MCF10A rereplic inconclusive, KB-3-1 cytotox inconclusive, ELG1 repair inh 21µM, KB-V1 MDR tox inconclusive
O=C(Nc1cccc(-c2csc(Nc3cccc(C(F)(F)F)c3)n2)c1)c1cc([N+](=O)[O-])cc(C(F)(F)F)c1	MCF10A rereplic inconclusive, ELG1 repair inh 2.6µM, SW480 rereplic inconclusive
C/C(=C(/CCO)SS/C(CCO)=C(\C)N(C=O)Cc1cnc(C)nc1N)N(C=O)Cc1cnc(C)nc1N	none (no result: KB-3-1 cytotox, ELG1 repair inh, KB-V1 MDR tox)
COCCNC(=O)C1(C)CCCN(Cc2csc(-c3ccc(Cl)cc3)n2)C1 (stereo unspecified)	none (no result: MCF10A rereplic, ELG1 repair inh, SW480 rereplic)
Cc1ccc(C(=O)Cn2c(C(=O)/C=C/c3ccccc3)nc3ccccc32)cc1	MCF10A rereplic 23µM, KB-3-1 cytotox inconclusive, SW480 rereplic inconclusive, KB-V1 MDR tox 13µM
Cc1ccc(S(=O)(=O)N(C)C[C@@H]2OCc3cnnn3CCCC(=O)N([C@H](C)CO)C[C@H]2C)cc1	KB-V1 MDR tox inconclusive (no result: MCF10A rereplic, ELG1 repair inh, SW480 rereplic)
COC(=O)c1ccc(NC(=O)c2nc(S(=O)(=O)Cc3ccccc3F)ncc2Cl)cc1	KB-3-1 cytotox inconclusive (no result: MCF10A rereplic, ELG1 repair inh, SW480 rereplic)
Cc1ccc2oc(C(=O)Nc3sc4c(c3C(=O)NCc3cccnc3)CCCC4)cc(=O)c2c1	none (no result: MCF10A rereplic, ELG1 repair inh, SW480 rereplic)
O=C(CCC(=O)N1CCc2ccccc2C1)NCCc1ccc(Cl)cc1	none
Cc1ccc(C)c(N2CCN(C(=O)C3CCCN(c4ncnc5c4nc4n5CCCCC4)C3)CC2)c1 (stereo unspecified)	MCF10A rereplic 21µM, KB-3-1 cytotox inconclusive, ELG1 repair inh 13µM, KB-V1 MDR tox inconclusive
